The whole screen tested about 2,500 compounds, of which about 480 (19%) were called active.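 The calls were made as follows: active = mean inhibition above about 25% (limit read from the data); inactive = the rest.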 The full list was thinned out, with actives kept by preference.
experiment: Wnt3a reporter signal inhibition, confirmation, counter-screen for Gli-SUFU antagonist project, Wnt-LIGHT cells, luminescence, single concentration (AID 651995); details: Wnt3a-driven luciferase reporter, at 6.25 µM, hits give high values

Question: With `CCOc1cccc(=NC2CCCCC2)c2c(C)[nH]c(C)c12` as the compound, how does the inhibition read?
Answer: Its inhibition is 26.5% (active).

From PubChem BioAssay AID651995 (Sanford-Burnham Center for Chemical Genomics, 2013)
